Assay results reported in PubChem BioAssay (EPA / NIEHS).
The source made the active and inactive calls. How the source made its calls: active means hit-call score of the fitted dose curve at least 0.9, where 1 is the maximum; inactive means score below 0.9.

Columns and labels:
[1] = ATG_E_Box_CIS: Attagene CIS-FACTORIAL HepG2 Assay for human Enhancer Box (E-box) (AID 2282936); conditions: HepG2 E-box cis-reporter transcription, actives raise or lower the signal
Outline: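 E-box-driven reporter transcripts measured in transiently transfected HepG2 after 24 h exposure: RNA reverse-transcribed, PCR-amplified, fluorescently labelled, digested and resolved by capillary electrophoresis. Gain or loss relative to DMSO.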

[2] = ATG_M_61_CIS: Attagene CIS-FACTORIAL HepG2 Assay for M61 Transcription Factor (Internal Marker) (AID 2282937); conditions: HepG2 Attagene CIS-FACTORIAL M61 internal marker reporter; actives raise or lower the signal
Outline: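 Background-control endpoint: HepG2 cells with cis-regulated reporter constructs, 24 h exposure, reporter mRNA detected via fluorescent primer extension and capillary electrophoresis; values from bidirectional fitting with DMSO baseline.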

[3] = ATG_EGR_CIS: Attagene CIS-FACTORIAL HepG2 Assay for human Early Growth Response 1 (EGR1) (AID 2282938); conditions: HepG2 Attagene CIS-FACTORIAL EGR reporter mRNA; actives raise or lower the signal
Outline: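 Endpoint derived by bidirectional fitting versus DMSO vehicle. Method: cis-promoter reporter units transfected into HepG2, 24 h dosing, RNA isolation, RT-PCR with 6-FAM primer extension and HpaI digestion, then capillary electrophoresis fluorescence detection.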

[4] = ATG_Ets_CIS: Attagene CIS-FACTORIAL HepG2 Assay for human Erythroblast Transformation Specific (ETS) (AID 2282941); conditions: HepG2 ETS cis-reporter transcription, actives raise or lower the signal
Outline: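 RT-PCR/capillary electrophoresis fluorescence read-out of reporter mRNA; HepG2 transient multi-reporter transfection; 24 h compound exposure; gain or loss of signal fitted bidirectionally relative to DMSO.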

[5] = target: Hepatocyte nuclear factor 3-beta (Homo sapiens) (UniProt Q9Y261); experiment: ATG_FoxA2_CIS: Attagene CIS-FACTORIAL HepG2 Assay for human Forkhead box A2 (FOXA2) (AID 2282942); conditions: HepG2 cis-reporter transcription factor activity, 24 h; actives raise or lower the signal
Sequence of Hepatocyte nuclear factor 3-beta (Homo sapiens) (Q9Y261 whole entry, looked up): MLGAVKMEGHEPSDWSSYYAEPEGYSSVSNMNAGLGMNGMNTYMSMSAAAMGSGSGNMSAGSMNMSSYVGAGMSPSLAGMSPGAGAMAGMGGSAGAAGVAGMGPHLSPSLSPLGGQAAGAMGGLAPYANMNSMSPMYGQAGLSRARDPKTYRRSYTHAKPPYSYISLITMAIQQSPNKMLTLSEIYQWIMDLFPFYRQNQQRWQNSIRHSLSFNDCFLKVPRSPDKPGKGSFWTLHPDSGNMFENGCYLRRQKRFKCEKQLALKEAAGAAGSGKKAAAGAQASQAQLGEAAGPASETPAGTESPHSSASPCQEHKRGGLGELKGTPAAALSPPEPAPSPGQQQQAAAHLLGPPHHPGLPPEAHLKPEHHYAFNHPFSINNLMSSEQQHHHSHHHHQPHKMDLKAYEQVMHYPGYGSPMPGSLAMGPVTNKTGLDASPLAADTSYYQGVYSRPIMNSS
Outline: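 Measured: reporter mRNA induction or loss in HepG2 transiently carrying multiple cis-regulated reporter units, 24 h after dosing. Quantified by RT-PCR plus capillary electrophoresis, normalised to DMSO.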

[6] = ATG_FoxO_CIS: Attagene CIS-FACTORIAL HepG2 Assay for human Forkhead box O (FoxO) (AID 2282943); conditions: HepG2 Attagene cis-reporter, FoxO element, mRNA; actives raise or lower the signal
Outline: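 Human hepatoma HepG2 cells carry transiently introduced reporter transcription units controlled by cis promoter elements. Chemical treatment lasted 24 h, and mRNA signal was compared with DMSO.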

[7] = ATG_GATA_CIS: Attagene CIS-FACTORIAL HepG2 Assay for human GATA Binding Protein (AID 2282944); conditions: HepG2 GATA cis-element reporter, Attagene multiplex mRNA; actives raise or lower the signal
Outline: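 HepG2 cells transiently transfected with multiplexed cis-element reporter units measure endogenous GATA activity; after 24 h compound exposure, reporter mRNA quantified by RT-PCR and capillary electrophoresis. Changes fitted in both directions vs DMSO.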

[8] = ATG_GLI_CIS: Attagene CIS-FACTORIAL HepG2 Assay for human Zinc Finger Protein GLI1 (AID 2282945); conditions: HepG2, Attagene cis-factorial reporter mRNA, GLI element; actives raise or lower the signal
Outline: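 Bidirectional curve fits relative to DMSO, using reporter mRNA levels from RT-PCR plus capillary electrophoresis. Cells were HepG2 transiently carrying cis-regulated reporter constructs, harvested 24 h after dosing.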

[9] = target: Bile acid receptor (Homo sapiens) (UniProt Q96RI1); experiment: ATG_IR1_CIS: Attagene CIS-FACTORIAL HepG2 Assay for human Nuclear Receptor Subfamily 1 Group H Member 4 (NR1H4), IR1 submotif (AID 2282946); conditions: IR1 reporter transcription, actives raise or lower the signal
Sequence of Bile acid receptor (Homo sapiens) (Q96RI1 whole entry, looked up): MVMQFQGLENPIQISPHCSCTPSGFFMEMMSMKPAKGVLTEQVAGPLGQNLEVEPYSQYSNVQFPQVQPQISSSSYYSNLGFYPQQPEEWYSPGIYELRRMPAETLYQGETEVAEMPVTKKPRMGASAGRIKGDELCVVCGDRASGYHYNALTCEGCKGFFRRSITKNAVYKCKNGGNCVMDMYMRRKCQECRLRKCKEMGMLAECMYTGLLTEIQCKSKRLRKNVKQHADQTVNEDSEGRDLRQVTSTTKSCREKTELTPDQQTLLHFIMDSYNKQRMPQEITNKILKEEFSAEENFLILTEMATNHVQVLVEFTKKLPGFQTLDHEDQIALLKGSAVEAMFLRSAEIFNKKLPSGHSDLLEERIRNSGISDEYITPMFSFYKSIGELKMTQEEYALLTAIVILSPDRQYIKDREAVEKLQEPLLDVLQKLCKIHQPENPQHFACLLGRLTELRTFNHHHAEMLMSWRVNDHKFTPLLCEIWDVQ
Outline: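 HepG2 cells transiently transfected with multiplexed cis-element reporter units read endogenous transcription factor activity. After 24 h compound exposure, reporter mRNA was quantified by RT-PCR, fluorescent labelling, HpaI digestion and capillary electrophoresis; bidirectional fitting versus DMSO baseline.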

[10] = ATG_ISRE_CIS: Attagene CIS-FACTORIAL HepG2 Assay for human Interferon Regulatory Factor 1 (IRF1) binding to an Interferon-Stimulated Response Element (ISRE) (AID 2282948); conditions: HepG2 ISRE cis-reporter (Attagene), mRNA transcription readout; actives raise or lower the signal
Outline: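 Read-out: fluorescent RT-PCR products resolved by capillary electrophoresis, reporting endogenous transcription factor activity via ISRE-driven reporter mRNA in transfected HepG2 cells dosed for 24 h; gain or loss fitted relative to DMSO.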

[11] = ATG_M_32_CIS: Attagene CIS-FACTORIAL HepG2 Assay for M32 Transcription Factor (Internal Marker) (AID 2282949); conditions: HepG2 Attagene cis-factorial M32 reporter, mRNA; actives raise or lower the signal;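 further: background control marker of the multiplexed CIS panel rather than a real target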
Outline: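 HepG2 human liver cells transiently transfected with cis-promoter-driven multiple reporter transcription units, dosed 24 h. Reporter mRNA quantified by RT-PCR, FAM-labelled primer extension, HpaI digest and capillary electrophoresis; bidirectional fit versus DMSO baseline.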

[12] = ATG_M_06_CIS: Attagene CIS-FACTORIAL HepG2 Assay for M06 Transcription Factor (Internal Marker) (AID 2282950); conditions: HepG2 Attagene CIS-FACTORIAL M06 internal marker reporter; actives raise or lower the signal
Outline: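 Internal background marker within multiplexed cis-reporter HepG2 system. Cells transiently transfected, dosed 24 h; reporter mRNA measured by RT-PCR, HpaI digestion and capillary electrophoresis. Bidirectional fit relative to DMSO.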

[13] = target: Hypoxia-inducible factor 1-alpha (Homo sapiens) (UniProt Q16665); experiment: ATG_HIF1a_CIS: Attagene CIS-FACTORIAL HepG2 Assay for human Hypoxia Inducible Factor 1 (HIF1A) (AID 2282951); conditions: HepG2 Attagene cis-factorial HIF1a reporter transcription; actives raise or lower the signal
Sequence of Hypoxia-inducible factor 1-alpha (Homo sapiens) (Q16665 whole entry, looked up): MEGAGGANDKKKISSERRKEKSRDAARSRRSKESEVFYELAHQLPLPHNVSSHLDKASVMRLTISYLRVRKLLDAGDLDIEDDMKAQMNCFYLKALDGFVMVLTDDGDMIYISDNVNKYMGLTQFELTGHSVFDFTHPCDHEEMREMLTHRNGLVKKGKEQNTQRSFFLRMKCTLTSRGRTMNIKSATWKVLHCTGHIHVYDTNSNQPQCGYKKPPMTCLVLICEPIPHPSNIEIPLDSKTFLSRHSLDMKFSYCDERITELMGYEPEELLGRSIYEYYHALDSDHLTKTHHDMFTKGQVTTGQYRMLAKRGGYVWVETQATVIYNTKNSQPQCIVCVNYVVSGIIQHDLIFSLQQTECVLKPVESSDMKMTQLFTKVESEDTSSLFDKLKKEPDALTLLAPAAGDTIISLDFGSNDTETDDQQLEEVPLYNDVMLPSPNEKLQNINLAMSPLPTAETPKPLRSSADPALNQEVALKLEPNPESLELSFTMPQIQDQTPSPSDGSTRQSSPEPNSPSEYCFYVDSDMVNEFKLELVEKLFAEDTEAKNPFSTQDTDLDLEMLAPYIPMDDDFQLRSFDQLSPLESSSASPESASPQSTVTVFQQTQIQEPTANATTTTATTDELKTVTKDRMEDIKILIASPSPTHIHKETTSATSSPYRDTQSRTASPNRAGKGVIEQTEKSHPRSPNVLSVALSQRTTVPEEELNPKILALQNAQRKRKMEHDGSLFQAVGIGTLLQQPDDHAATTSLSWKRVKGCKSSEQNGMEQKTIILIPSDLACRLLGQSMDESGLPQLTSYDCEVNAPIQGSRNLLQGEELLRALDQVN
Outline: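 Dosed 24 h, transfected HepG2 cells yielded total RNA whose reporter transcripts were RT-PCR-amplified and sized by capillary electrophoresis using fluorescent labelling; DMSO defined baseline, with gain and loss of signal both fitted.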

[14] = target: Hepatocyte nuclear factor 6 (Homo sapiens) (UniProt Q9UBC0); experiment: ATG_HNF6_CIS: Attagene CIS-FACTORIAL HepG2 Assay for human Hepatocyte Nuclear Factor 6 (HNF6) (AID 2282952); conditions: HepG2 Attagene cis-factorial HNF6 reporter transcription; actives raise or lower the signal
Sequence of Hepatocyte nuclear factor 6 (Homo sapiens) (Q9UBC0 whole entry, looked up, the tested form may be a part): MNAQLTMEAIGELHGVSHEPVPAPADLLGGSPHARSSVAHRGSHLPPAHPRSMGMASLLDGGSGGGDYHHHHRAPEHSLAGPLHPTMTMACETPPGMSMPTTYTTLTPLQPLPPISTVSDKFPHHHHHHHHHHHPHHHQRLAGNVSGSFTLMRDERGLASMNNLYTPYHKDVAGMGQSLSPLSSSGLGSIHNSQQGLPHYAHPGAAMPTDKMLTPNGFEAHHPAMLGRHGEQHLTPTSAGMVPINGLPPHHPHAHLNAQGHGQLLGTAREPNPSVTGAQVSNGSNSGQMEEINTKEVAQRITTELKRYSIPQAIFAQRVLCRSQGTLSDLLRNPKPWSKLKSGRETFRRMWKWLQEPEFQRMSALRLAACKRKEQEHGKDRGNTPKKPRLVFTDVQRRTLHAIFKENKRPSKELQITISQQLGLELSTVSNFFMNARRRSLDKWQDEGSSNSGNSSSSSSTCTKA
Outline: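 Using cis-element reporters in HepG2 liver cells, the assay tracks endogenous factor-driven transcription 24 h post-dosing. Signal comes from 6-FAM-labelled, HpaI-digested RT-PCR fragments, with gain or loss scored against DMSO.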

[15] = target: Heat shock factor protein 1 (Homo sapiens) (UniProt Q00613); experiment: ATG_HSE_CIS: Attagene CIS-FACTORIAL HepG2 Assay for human Heat Shock Transcription Factor 1 (HSE) (AID 2282953); conditions: HepG2 HSE cis-reporter, Attagene RNA transcription; actives raise or lower the signal
Sequence of Heat shock factor protein 1 (Homo sapiens) (Q00613 whole entry, looked up): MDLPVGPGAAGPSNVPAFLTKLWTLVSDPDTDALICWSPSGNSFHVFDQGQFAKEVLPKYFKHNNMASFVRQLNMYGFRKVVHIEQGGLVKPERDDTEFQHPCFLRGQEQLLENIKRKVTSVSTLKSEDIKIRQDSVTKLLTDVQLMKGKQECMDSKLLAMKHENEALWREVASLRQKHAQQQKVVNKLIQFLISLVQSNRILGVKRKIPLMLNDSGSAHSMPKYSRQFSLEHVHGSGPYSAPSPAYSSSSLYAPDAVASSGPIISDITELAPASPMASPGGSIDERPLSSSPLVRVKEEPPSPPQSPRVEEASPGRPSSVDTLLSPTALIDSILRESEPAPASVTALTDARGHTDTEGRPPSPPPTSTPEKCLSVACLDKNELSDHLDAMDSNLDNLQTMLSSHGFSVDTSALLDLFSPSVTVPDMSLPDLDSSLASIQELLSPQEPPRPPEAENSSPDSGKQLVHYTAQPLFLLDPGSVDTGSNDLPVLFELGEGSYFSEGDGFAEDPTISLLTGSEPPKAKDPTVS
Outline: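 HepG2 cells transfected with cis-promoter reporter units sensing endogenous transcription factor activity; reporter mRNA quantified 24 h post-dose by RT-PCR and capillary electrophoresis of 6-FAM-labelled products. Bidirectional fitting against DMSO.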

[16] = ATG_MRE_CIS: Attagene CIS-FACTORIAL HepG2 Assay for human Metal Responsive Element (MRE) (AID 2282954); conditions: HepG2 MRE cis-reporter transcription, Attagene multiplex; actives raise or lower the signal
Outline: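 Endogenous MRE-dependent transcription read as reporter mRNA in transiently transfected human HepG2 cells at 24 h. RNA reverse-transcribed, PCR-amplified, labelled and resolved by capillary electrophoresis; gain or loss relative to DMSO.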

[17] = ATG_PBREM_CIS: Attagene CIS-FACTORIAL HepG2 Assay for human Phenobarbital-responsive Enhancer Module (PBREM) (AID 2282955); conditions: HepG2 PBREM cis-reporter, Attagene multiplexed transcription; actives raise or lower the signal
Outline: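 Transfected liver-derived HepG2 cells exposed 24 h; PBREM reporter transcript quantified via RT-PCR and capillary electrophoresis, with activity in either direction referenced to DMSO.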

[18] = ATG_GRE_CIS: Attagene CIS-FACTORIAL HepG2 Assay for human Glucocorticoid Response Elements (GRE) (AID 2282947); conditions: HepG2 GRE cis-reporter, Attagene multiplex mRNA; actives raise or lower the signal
Outline: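 Reporter transcripts read by RT-PCR with capillary electrophoresis fluorescence after a 24 h chemical exposure of HepG2 cells transiently transfected with multiple cis-element reporter units. Gain or loss fitted against DMSO.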

[19] = ATG_ERE_CIS: Attagene CIS-FACTORIAL HepG2 Assay for Estrogen Response Element (ERE) (AID 2282940); conditions: HepG2 ERE cis-reporter, Attagene RNA transcript; actives raise or lower the signal
Outline: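 HepG2 cells transiently transfected with multiplexed cis-element reporter units, measuring endogenous transcription factor activity; ERE reporter mRNA quantified after 24 h exposure by RT-PCR, fluorescent labelling, HpaI digestion and capillary electrophoresis. Bidirectional change versus DMSO.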

Measured: AC50

CCCCCCCCCCCCCCCO
inactive: [1] | [2] | [3] | [4] | [5] | [7] | [8] | [10] | [11] | [12] | [13] | [14] | [15]
active: [6] 175 µM | [9] 41.3 µM

CCOC(=O)CC(CC(=O)OCC)(OC(C)=O)C(=O)OCC
inactive: [1] | [2] | [3] | [4] | [5] | [6] | [7] | [8] | [9] | [10] | [11] | [12] | [13] | [14] | [15] | [16] | [17]

Cc1ccc(O)cc1
inactive: [1] | [2] | [3] | [4] | [5] | [6] | [7] | [8] | [9] | [18] | [10] | [11] | [12] | [14] | [15] | [16] | [17]

CCCCCCc1ccc(O)cc1O
active: [3] 52.7 µM | [10] 55.7 µM | [13] 50.7 µM
inactive: [1] | [2] | [4] | [5] | [6] | [7] | [8] | [18] | [11] | [12] | [14] | [15] | [17]

Nc1ccc(Nc2ccccc2)cc1
inactive: [1] | [2] | [3] | [4] | [5] | [6] | [7] | [8] | [18] | [10] | [11] | [12] | [13] | [14] | [15] | [17]
active: [19] 35.1 µM

O=C1CCCCCN1
inactive: [1] | [2] | [3] | [4] | [5] | [6] | [7] | [8] | [9] | [10] | [11] | [12] | [13] | [14] | [15] | [16] | [17]

CC(=O)OC[C@H]1O[C@@](COC(C)=O)(O[C@H]2O[C@H](COC(C)=O)[C@@H](OC(C)=O)[C@H](OC(C)=O)[C@H]2OC(C)=O)[C@@H](OC(C)=O)[C@@H]1OC(C)=O
inactive: [1] | [2] | [3] | [4] | [5] | [6] | [7] | [8] | [18] | [10] | [11] | [12] | [13] | [14] | [15] | [16]

CN(C)c1ccc(N=NS(=O)(=O)O)cc1
inactive: [1] | [2] | [3] | [4] | [5] | [6] | [7] | [8] | [18] | [10] | [11] | [12] | [14] | [17]
active: [13] 40.9 µM
